# Data reported in the supplement of paper PMC8728848.
# This is one part of a sample in which the strongest signals are shown more often than they occur.
# Columns and labels:
# Experiment in all cases: glycan array binding signal (z-score within array); higher = stronger binding
# Conditions in all cases: glycan notation: IUPAC condensed, linker removed
# [1] = test system: Gal(b1-4)GlcNAc(b1-2)Man(a1-3)[Gal(b1-4)GlcNAc(b1-2)][GlcNAc(b1-4)]Man(b1-4)GlcNAc(b1-4)GlcNAc
# Procedure, shortened: (§1)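 Glycan array data were curated from 3228 arrays in the Consortium for Functional Glycomics database and kept only where the protein sequence was available. Glycan names were converted to IUPAC-condensed notation, and columns mapping to the same glycan were averaged. The binding signal is a within-array Z-score, averaged across arrays of the same protein sequence at different concentrations or buffers and across linkers. Negative Z-scores can be read as non-binding.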
# [2] = test system: Gal(b1-4)GlcNAc(b1-2)[Gal(b1-4)GlcNAc(b1-4)]Man(a1-3)[Gal(b1-4)GlcNAc(b1-2)[Gal(b1-4)GlcNAc(b1-6)]Man(a1-6)]Man(b1-4)GlcNAc(b1-4)GlcNAc
# Procedure, shortened: as §1
# [3] = test system: Gal(b1-4)GlcNAc(b1-2)[Gal(b1-4)GlcNAc(b1-4)]Man(a1-3)[GlcNAc(b1-4)][Gal(b1-4)GlcNAc(b1-2)Man(a1-6)]Man(b1-4)GlcNAc(b1-4)GlcNAc
# Procedure, shortened: as §1
# [4] = test system: Gal(b1-4)GlcNAc(b1-3)Gal(b1-4)GlcNAc(b1-2)Man(a1-3)[Gal(b1-4)GlcNAc(b1-3)Gal(b1-4)GlcNAc(b1-2)Man(a1-6)]Man(b1-4)GlcNAc(b1-4)GlcNAc
# Procedure, shortened: as §1
# [5] = test system: Gal(b1-4)GlcNAc(b1-3)Gal(b1-4)GlcNAc(b1-3)Gal(b1-4)GlcNAc(b1-2)Man(a1-3)[Gal(b1-4)GlcNAc(b1-3)Gal(b1-4)GlcNAc(b1-3)Gal(b1-4)GlcNAc(b1-2)Man(a1-6)]Man(b1-4)GlcNAc(b1-4)[Fuc(a1-6)]GlcNAc
# Procedure, shortened: as §1
# [6] = test system: Gal(b1-4)GlcNAc(b1-3)Gal(b1-4)GlcNAc(b1-3)Gal(b1-4)GlcNAc(b1-2)[Gal(b1-4)GlcNAc(b1-3)Gal(b1-4)GlcNAc(b1-3)Gal(b1-4)GlcNAc(b1-6)]Man(a1-6)[Gal(b1-4)GlcNAc(b1-3)Gal(b1-4)GlcNAc(b1-3)Gal(b1-4)GlcNAc(b1-2)Man(a1-3)]Man(b1-4)GlcNAc(b1-4)[Fuc(a1-6)]GlcNAc
# Procedure, shortened: as §1
# [7] = test system: Gal(b1-4)GlcNAc(b1-2)Man(a1-6)Man(b1-4)GlcNAc(b1-4)GlcNAc
# Procedure, shortened: as §1
# [8] = test system: Gal(b1-4)GlcNAc(b1-2)[Gal(b1-4)GlcNAc(b1-6)]Man(a1-6)[GlcNAc(b1-4)][Gal(b1-4)GlcNAc(b1-2)Man(a1-3)]Man(b1-4)GlcNAc(b1-4)GlcNAc
# Procedure, shortened: as §1
# [9] = test system: Gal(b1-4)GlcNAc(b1-3)Gal(b1-4)GlcNAc(b1-2)[Gal(b1-4)GlcNAc(b1-3)Gal(b1-4)GlcNAc(b1-6)]Man(a1-6)[Gal(b1-4)GlcNAc(b1-3)Gal(b1-4)GlcNAc(b1-2)Man(a1-3)]Man(b1-4)GlcNAc(b1-4)[Fuc(a1-6)]GlcNAc
# Procedure, shortened: as §1
# [10] = test system: Gal(b1-4)GlcNAc(b1-3)Gal(b1-4)GlcNAc(b1-3)Gal(b1-4)GlcNAc(b1-2)Man(a1-3)[Gal(b1-4)GlcNAc(b1-3)Gal(b1-4)GlcNAc(b1-3)Gal(b1-4)GlcNAc(b1-2)Man(a1-6)]Man(b1-4)GlcNAc(b1-4)GlcNAc
# Procedure, shortened: as §1
# CHI3L1 (Homo sapiens), P36222, sequence (P36222 whole entry): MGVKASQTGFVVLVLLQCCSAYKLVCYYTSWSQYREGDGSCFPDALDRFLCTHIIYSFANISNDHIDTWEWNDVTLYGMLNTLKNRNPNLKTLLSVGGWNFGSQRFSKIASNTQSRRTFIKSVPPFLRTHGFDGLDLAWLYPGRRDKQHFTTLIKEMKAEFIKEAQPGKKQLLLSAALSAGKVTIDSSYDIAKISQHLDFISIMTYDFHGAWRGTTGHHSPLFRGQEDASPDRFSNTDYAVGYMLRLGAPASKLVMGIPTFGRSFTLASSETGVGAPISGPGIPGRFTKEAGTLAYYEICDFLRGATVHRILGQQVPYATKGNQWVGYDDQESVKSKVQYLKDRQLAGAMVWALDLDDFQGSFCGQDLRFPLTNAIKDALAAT
# PILRb (Mus musculus), Q2YSF2, sequence (Q2YSF2 entry or part of it): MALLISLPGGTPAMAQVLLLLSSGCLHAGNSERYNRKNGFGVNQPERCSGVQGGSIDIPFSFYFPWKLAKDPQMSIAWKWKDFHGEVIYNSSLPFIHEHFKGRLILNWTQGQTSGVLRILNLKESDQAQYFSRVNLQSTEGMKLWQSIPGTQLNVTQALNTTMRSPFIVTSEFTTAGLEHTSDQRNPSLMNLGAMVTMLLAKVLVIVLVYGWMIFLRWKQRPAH
# PILRa (Mus musculus), Q2YSF3, sequence (Q2YSF3 entry or part of it): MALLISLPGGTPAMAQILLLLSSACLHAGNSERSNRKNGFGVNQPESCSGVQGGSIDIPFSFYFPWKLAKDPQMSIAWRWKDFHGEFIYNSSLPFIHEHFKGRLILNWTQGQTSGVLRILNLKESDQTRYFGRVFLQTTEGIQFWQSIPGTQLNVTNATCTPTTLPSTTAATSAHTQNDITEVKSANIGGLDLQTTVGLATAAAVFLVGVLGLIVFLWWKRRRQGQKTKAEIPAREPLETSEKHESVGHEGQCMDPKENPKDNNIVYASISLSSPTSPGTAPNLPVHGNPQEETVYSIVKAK
# Avaren (Actinomycete K97), sequence (chain, as listed by the source): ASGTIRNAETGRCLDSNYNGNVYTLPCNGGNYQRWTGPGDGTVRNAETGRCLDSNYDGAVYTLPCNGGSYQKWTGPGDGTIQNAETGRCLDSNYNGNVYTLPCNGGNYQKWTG
substance,measurement,setting,value
"PILRb (Mus musculus), Q2YSF2",glycan array binding signal (z-score),[1],-0.5
"Siglec-8 (Homo sapiens), Q9NYZ4",glycan array binding signal (z-score),[1],-0.068
same,glycan array binding signal (z-score),[2],-0.067
same,glycan array binding signal (z-score),[3]; mutation: R125K,-0.113
same,glycan array binding signal (z-score),[4],0.515
same,glycan array binding signal (z-score),[4]; mutation: R125K,2.56
same,glycan array binding signal (z-score),[5],0.69
same,glycan array binding signal (z-score),[6]; mutation: R125K,0.13
"CHI3L1 (Homo sapiens), P36222",glycan array binding signal (z-score),[7],-0.062
same,glycan array binding signal (z-score),[3],-0.131
"PILRa (Mus musculus), Q2YSF3",glycan array binding signal (z-score),[8],-0.088
MpAFP RI GFP (Marinomonas primoryensis),glycan array binding signal (z-score),[4],2.61
same,glycan array binding signal (z-score),[9],5.48
same,glycan array binding signal (z-score),[6],3.87
Avaren (Actinomycete K97),glycan array binding signal (z-score),[10],-0.051
